aSyn yeast inh: rescues yeast growth from alpha-synuclein toxicity. hit rate 0.14% among 370,000. Yeast expressing alpha-synuclein, growth rescue, BacTiter-Glo, 24 h. Potency, µM (titrated, usually from 46.1 µM), hits mostly activators. AID 652106; note: nearly all actives have a fitted effect of over 65% in size
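Readout is rescue of growth in alpha-synuclein-expressing yeast, so inhibitors of toxicity appear as activators. Growth after 24 hr at 30 deg C in galactose medium is quantified by luminescence.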
Abeta rescue: restores growth of yeast expressing A-beta42 peptide | hit rate 0.063% among 410,000 | AID 1347071 | Potency, µM (series often up to 46.1 µM), most hits filed as activators | yeast expressing A-beta42, growth rescue, OD600, 48 h; response scale: 0% DMSO, 100% iron-clioquinol control; note: nearly all actives have a fitted effect of over 55% in size
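Yeast growth medium received pinned compounds, then yeast cells expressing toxic A-beta were added; plates incubated at 30 C for 48 hr. Growth read as absorbance at 600 nm, normalized to DMSO and equimolar FeCl3 plus clioquinol controls.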
FUS yeast rescue: suppressors of FUS proteinopathy in yeast; AID 1347120; S. cerevisiae FUS-expressing, growth rescue, OD600, 24 h; hit rate 0.24% among 390,000; Potency, µM (top dose mostly 76.6 µM), hits mostly activators; note: nearly all actives have a fitted effect of over 55% in size
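Yeast expressing FUS under galactose induction, OD 0.005 in 2% galactose medium; compounds in a dilution series, 24 h at 30C. Growth rescue by absorbance at 600 nm; CP55940 positive control, DMSO negative.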
TDP43 rescue: TDP-43 toxicity inhibition in yeast; Potency, µM (titrated, usually from 46.1 µM), actives largely listed as activators; TDP-43 expressing yeast growth rescue, BacTiter-Glo, 24 h; hit rate 1.8% among 410,000; AID 652104; note: nearly all actives have a fitted effect of over 50% in size
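Yeast cells expressing TDP-43 under galactose induction are exposed to compounds for 24 hr at 30 deg C. BacTiter-Glo luminescence measures growth, so protective compounds score as activators.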
Numbers stand for hits; 0 = inactive; ? = inconclusive; - = no result shown. Only some compounds are listed: those with a hit (about 2.1% of all), similar ones and a draw of the others. Calls come from the whole dose curve; as a rule, active = well fitted curve in the direction sought with a large enough effect; inconclusive = small, poorly fitted or top-dose-only effect, or another doubt; inactive = no such curve, though single readings can be large; an effect the other way counts as inactive or inconclusive.

SMILES | aSyn yeast inh | Abeta rescue | FUS yeast rescue | TDP43 rescue
Cc1cc(C)c(C)c(S(=O)(=O)N2CCN(C(=S)NCC3CCCO3)CC2)c1C (stereo not given) | 0 | ? | ? | 22µM
Cc1nn(-c2ccccc2)c2sc(C(=O)NCc3ccc4c(c3)OCO4)cc12 | - | - | 0 | -
O=C(NCc1ccc(Cl)cc1)C(=O)NCC(c1ccco1)S(=O)(=O)c1cccs1 (stereo not given) | - | 0 | 0 | 0
CCCCCc1ccc(-c2cn(CCc3c[nH]c4ccccc34)nn2)cc1 | 0 | 0 | 0 | 0
O=C(C1CC1)N1CCN(c2nc3c(Cl)cccc3s2)CC1 | - | 0 | 0 | ?
Cc1oc(-c2ccccc2)nc1C(=O)N1CCN(c2ccc(F)cc2)CC1 | 0 | 0 | 0 | 11µM
Cc1csc2ncc(C(=O)NCc3ccccc3Cl)c(=O)n12 | 0 | 0 | 0 | 22.4µM
Cc1nc2c3ccccc3n(Cc3ccccc3F)c2s1 | 0 | 0 | 0 | 0
O=C(C(=Cc1ccc(F)cc1)C(=O)c1ccccc1)c1ccccc1 | ? | 0 | 0 | 3.55µM
C/C=C/C1=CC(=O)C[C@H](c2ccc(Cl)cc2)C1 | 0 | 0 | 0 | 13µM
CCC(C(=O)OCC(=O)Nc1ccc(SC(F)F)cc1)c1ccccc1 (stereo not given) | 0 | ? | 0 | 10µM
COc1ccccc1NC(=O)COC(=O)/C=C/c1cccs1 | 0 | 0 | - | 14µM
N/C(=N\OC(=O)c1ccc2ccccc2c1)c1ccc(Br)cc1 | 0 | 0 | 0 | 0
O=C(Nn1cc(C(=O)Nc2ccccc2F)c2ccccc2c1=O)c1cnccn1 | 0 | 0 | 0 | 0
Fc1ccc(C[n+]2csc3ccccc32)cc1 | 0 | 0 | - | 28µM
CC(Sc1n[nH]c(N)n1)C(=O)C12CC3CC(CC(C3)C1)C2 (stereo not given) | 0 | 0 | 0 | 0
C/C(=N\Nc1cc(-c2ccccc2)nc(-c2ccccc2)n1)c1ccc(O)c(C)c1 | 0 | 0 | 0 | 16µM
Cc1ccc(-c2nc3ccccn3c2Nc2ccccc2)o1 | 0 | 0 | 0 | 0
O=C(c1ccc2c(c1)OCO2)N1CCN(S(=O)(=O)c2ccc(Br)cc2Cl)CC1 | 0 | 0 | 0 | 17.8µM
Cc1nc(N2CCOCC2)nc(N2CCC(C)CC2)c1[N+](=O)[O-] | 0 | 0 | 0 | ?
CCOc1ccccc1NC(=O)COC(=O)c1cn(CC)c2nc(C)ccc2c1=O | - | 0 | 0 | 35.5µM
COc1ccc(CC(=O)N2CCc3cc(OC)c(OC)cc3C2)cc1 | 0 | 0 | 0 | 0
CN(C)S(=O)(=O)Oc1ccc(Cl)cc1C(=O)Nc1cccc(C(F)(F)F)c1 | 0 | 0 | 0 | 0
Cc1cc(C)c(O)c(-c2n[nH]c3c2C(c2cccc(O)c2)N(Cc2ccco2)C3=O)c1 (stereo not given) | 0 | 0 | 31.6µM | 0
Cc1c(C)n(C)c2ccc(C(=O)N3CCN(c4ccccc4)CC3)cc12 | 0 | 0 | 0 | 15.8µM
SMILES | aSyn yeast inh | Abeta rescue | FUS yeast rescue | TDP43 rescue
CCc1cccc(Nc2c3c(nc4ncnn24)CCC3)c1 | 0 | 0 | 0 | 17.8µM
O=C(Nc1nc2ccsc2c(=O)s1)C1CCC1 | 0 | 0 | 0 | 10µM
C=CCn1c(SCC(=O)Nc2ccc(CCCC)cc2)nnc1-c1ccc(Cl)cc1 | - | - | 0 | -
O=S1(=O)c2ccc(N3CC[C@H](O)C3)cc2O[C@H]2CCN1C2 | - | - | 0 | -
O=c1c2ccc(F)cc2nc2sc(Nc3ccc4c(c3)CCC4)nn12 | - | - | 0 | -
CC1(c2ccc(Cl)cc2)CC(C)(C)N(C(=O)c2ccccc2)c2ccccc21 (stereo not given) | - | 0 | 0 | 0
Cc1ccc(C)c(N2CCN(C(=O)c3ccc(CS(=O)Cc4ccc(Cl)cc4)o3)CC2)c1 (stereo not given) | ? | 0 | ? | ?
CCOC(=O)c1sc(=S)n(-c2cc(OC)ccc2OC)c1N | 0 | 0 | 0 | 0
CN(C(=O)COC(=O)c1ccccc1OCC(=O)Nc1ccc(Br)cc1)c1ccccc1 | 0 | - | - | -
CC(C)NC(=S)N/N=C/c1cccs1 | 0 | ? | 0 | 0
CCCCN(CCCC)c1ncnc2c1cnn2-c1cccc(C)c1 | - | 0 | 0 | 0
COc1ccc2c(c1)c1nnc(SC)nc1n2C | 3.5µM | 0 | 0 | 2.8µM
COc1cccc(-c2cccc(-c3nc(C(=O)Nc4ccc(-c5ccccc5)cc4)cc4c3[C@H](CCO)N(S(=O)C(C)(C)C)C4)c2)c1 (stereo not given in full) | 0 | 0 | 28.2µM | 0
S=c1[nH]c(-c2ccccc2)cn1-c1ccccc1 | 0 | 12.6µM | 0 | 12.6µM
CCOC(=O)c1cc(-c2ccccc2C)nn1CC1CC(c2ccc(OC)cc2)=NO1 (stereo not given) | 0 | 0 | 0 | 0
O=C(NCc1ccccc1)OCCN1C(=O)CCC12CCC(c1ccccc1)CC2 (stereo not given) | - | - | 0 | -
COc1ccc(-c2cc(C(F)(F)F)nc(NCc3ccccc3)n2)cc1 | - | 0 | 0 | 0
COc1ccc(C)cc1NC(=O)CSc1nnc(-c2n[nH]c3c2CCC3)n1N | - | - | 0 | -
Cc1cccc(N2CCN(C(=O)c3noc4c3CCCCC4)CC2)c1C | - | 0 | 0 | 16µM
Cc1noc(C)c1COC(=O)Cc1ccc(Cl)c(Cl)c1 | 0 | 0 | 0 | 10µM
Nc1nc(SCc2ccccc2)ns1 | 0 | 0 | 0 | 0
Nc1cc(N2CCCCC2)c([N+](=O)[O-])cc1Cl | 0 | 0 | - | ?
COc1cccc(CNC(=O)C(C)n2c(=O)cc(-c3ccccc3)c3c(C)nn(C)c32)c1 (stereo not given) | - | 0 | 0 | 22µM
Cc1nn(-c2ccc(N3CCCCC3)nn2)c(C)c1CCC(=O)NCc1ccc(OC(C)C)cc1 | - | 0 | 0 | 0
CCOC(=O)Nc1cccc(Nc2ccccc2)c1 | 0 | 0 | 0 | 14.1µM
SMILES | aSyn yeast inh | Abeta rescue | FUS yeast rescue | TDP43 rescue
CCCn1c(-c2cccc(Br)c2)nc2ccccc21 | - | 0 | 0 | 0
Cc1cc(C)cc(C(=O)OCCN2CCN(C3CN(Cc4cn(Cc5ccc([N+](=O)[O-])cc5)nn4)S(=O)(=O)C3)CC2)c1 (stereo not given) | - | - | 0 | -
O=[N+]([O-])c1cccc(-c2ccc(/C=N/NC(=S)Nc3cccc(F)c3)o2)c1 | 0 | ? | 0 | 18µM
CCOc1ccc2ncc(S(=O)(=O)c3ccccc3)c(N3CCN(c4ccccc4)CC3)c2c1 | 0 | 0 | 0 | 0
CCOC(=O)[C@@]12CCC3=C1N(CCC3)C(=O)[C@H](CC(=O)NCCCOC)C2 | - | - | 0 | -
COc1cc(OC)c(/C=C/c2ccc3ccccc3[n+]2[O-])c(OC)c1 | 0 | - | - | -
Cc1ccc2onc(CC(=O)N3CCN(c4ccccc4F)CC3)c2c1 | - | 0 | 0 | ?
Cc1ccc(C(C)NC(=S)NC2CCCCC2)c(C)c1 (stereo not given) | 0 | 11µM | 0 | 0
COP(=O)(O)C(C)NC(=O)OCc1ccccc1 (stereo not given) | - | - | 0 | -
COc1ccc(CNC(=O)c2cnc(N3CCCC3)nc2C)c(OC)c1 | - | 0 | 0 | 0
COCCn1c(=O)sc2ccccc2c1=O | 0 | 0 | 0 | ?
COC(=O)c1ccc(CSc2nnc(CS(=O)Cc3ccc(Br)cc3)n2-c2ccccc2)cc1 (stereo not given) | 0 | 0 | - | 25µM
Brc1ccccc1C1CC(c2ccccc2)=Nc2ccccc2N1 (stereo not given) | 0 | 0 | 0 | 35µM
COc1cccc(OCCNc2cc(N3CCOCC3)ccc2[N+](=O)[O-])c1 | 0 | 0 | 0 | 18µM
CC(=O)c1cccc(Nc2nc(-c3cccc(C)c3)nc3ccccc23)c1 | - | 0 | ? | 15.8µM
COc1ccc(C(=O)O)cc1NCc1ccc(C)s1 | 0 | 0 | 0 | 3.16µM
CCC(C)c1ccc(NC(=O)C2CCCN(c3ncccn3)C2)cc1 (stereo not given) | - | 0 | 0 | 12.6µM

Assay outcomes deposited in PubChem by National Center for Advancing Translational Sciences (NCATS).
